Screening data (PubChem BioAssay)
Shown are actives, neighbours in structure and some others; about 3.5% of the full set was active somewhere.
Pf apPOL inh = Pf-apPOL DNA polymerase inhibition | Recombinant Pf-apPOL, molecular beacon fluorescence, 1.5 h | inhibition, % at 10 µM | 210,000 tested, 0.25% active | AID 1794808
mHTT-CaM PPI inh = mHTT-calmodulin interaction abrogation | inhibition, % at 15 µM | 190,000 tested, 3.6% active | AlphaScreen His-mHTT/GST-CaM binding, luminescence | P42858;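 also: 0% = both proteins with DMSO and 100% = one protein alone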
* marks the source's active call; other numbers are inactive results; i = inactive; nt = no result given; + = active, no number. Rule as the data show it: active = inhibition above about 50%; inactive = the rest.

SMILES	Pf apPOL inh	mHTT-CaM PPI inh
O=C(Nc1c2c(nn1-c1cccc(Cl)c1)CSC2)c1cccc(Cl)c1	-6	-1
Cc1nn(-c2ccccc2)c(N2CCCCC2)c1C=O	-1	0
COc1ccccc1NC1=CC(=NS(=O)(=O)c2ccccc2)c2ccccc2C1=O	3	94*
O=[N+]([O-])c1cc(Br)c2nsnc2c1Br	-6	30
Cc1cc(Nc2ccc(N(C)C)cc2)c2cc(Cl)ccc2n1	-6	73*
CC1=NOC(=O)/C1=C/c1ccccc1OCc1ccccc1F	-1	20
COc1ccc(C(=O)Nc2c3c(nn2-c2ccc([N+](=O)[O-])cc2)CS(=O)(=O)C3)cc1OC	0	4
CCCCNC(=O)CCc1nc2ccccc2n(Cc2c(F)cccc2Cl)c1=O	-7	23
O=C(Cc1cccc(F)c1)N1CCC2(CC1)Nc1ccccc1-n1cccc12	1	59*
CCC1CN(C(=O)Nc2ccc(OC)cc2)c2ccccc2O1 (stereo not drawn)	2	1
CCOc1ccc(C(c2c(C)[nH][nH]c2=O)c2c(C)[nH][nH]c2=O)cc1	3	12
O=C(c1cccc(Cl)c1)N1CCCC2(C1)Nc1cccnc1NC2=NC1CCCC1 (stereo not drawn)	2	14
N#CC1=C(N)Oc2n[nH]c(-c3ccccc3)c2C1c1ccccc1Cl (stereo not drawn)	-5	9
Cc1ccccc1N1CCN(C(=O)c2cn3c(n2)CCCC3)CC1	-3	30
Cc1ccc(N2CCN(C(=O)Nc3cccc(F)c3C)CC2)nn1	-10	-7
COc1cc([N+](=O)[O-])ccc1NC(=O)C(C)Oc1ccccc1 (stereo not drawn)	0	-2
CCc1csc2nc(C)c(NC(=O)c3ccccc3)c(=O)n12	-1	-5
COc1ccc(/C=C2\N=C(c3ccc(C(C)(C)C)cc3)OC2=O)cc1OC	-1	-2
COc1cccc(N2CCN(C(=O)C3CCCN(C(=O)c4cccc(Cl)c4)C3)CC2)c1 (stereo not drawn)	-2	41
Cc1ccc(-c2csc(=Nc3cccc(Cl)c3)n2CCO)cc1	-4	93*
CCc1onc(C)c1C1CCCN1C(=O)NC(C)C (stereo not drawn)	-5	4
CCOc1ccccc1C(=O)Nc1cccc([N+](=O)[O-])c1C	4	4
CC1CN(C(=O)c2cccc(I)c2)CC(C)O1 (stereo not drawn)	-15	0
Nc1nnnn1/N=C/c1cc(Br)ccc1O	nt	+
CC(C)c1ccc(/C=C2\C(=O)Nc3ccc(F)cc32)cc1	-8	100*
SMILES	Pf apPOL inh	mHTT-CaM PPI inh
CCn1nc(C)c2ccn(CC(=O)NC3CCCC3)c(=O)c21	1	-2
COc1ccc(NC(=O)CC(C)C)cc1N1CCCC1=O	-6	-10
CC(C)C1C(=O)N(Cc2cn(CCC3OCCO3)nn2)CCS(=O)(=O)N1Cc1ccc(-c2ccc(F)nc2)cc1 (stereo not drawn)	2	37
O=C(O)c1cc(N2C(=O)C3C4C=CC(C5CC45)C3C2=O)ccc1Cl (stereo not drawn)	63*	4
Nc1nc(NC(=O)c2ccc(Cl)cc2)nn1-c1ccccc1	-3	2
CC(C)(C)C(=O)Nc1ccc(NC(=O)C(C)(C)C)c(Cl)c1	12	0
Cc1ccc(NC(=O)Cn2ccc3sccc3c2=O)cc1	4	-3
O=C(NCCOc1ccc(-c2ccccn2)nn1)c1ccco1	-9	100*
COc1ccccc1N(CC(=O)Nc1ccc(Br)c(C)c1)S(C)(=O)=O	-7	69*
COc1cc(/C=C2\SC(=N)NC2=O)ccc1Oc1ccc(C(F)(F)F)cc1[N+](=O)[O-]	-4	50*
COCCNC(=O)c1c[nH]c2ccc(S(=O)(=O)N3CCc4ccccc4C3)cc2c1=O	2	16
O=C(CSc1nnc(-c2ccncc2)n1-c1ccccc1)Nc1ccccc1Cl	-12	4
c1ccc(COc2ccc(CN3CCN(c4ccccc4)CC3)cc2)cc1	-4	33
O=C1C(=Cc2ccc(Sc3ccccc3)o2)C(=O)c2ccccc21	0	37
CCn1cc(CN2CCC(C(=O)NCc3cccc(Cl)c3)CC2)c2cc(OC)ccc21	1	90*
O=[N+]([O-])c1ccc(S(=O)(=O)/C=C/C=C/N2CCCCC2)cc1	7	93*
COc1ccc(C(Nc2cccc(C)n2)c2ccc3cccnc3c2O)cc1 (stereo not drawn)	3	100*
N#Cc1c(C#N)c(N)n(N)c1N	nt	100*
CCSc1ccccc1C(=O)Nc1ccccc1-c1nc2ccccc2[nH]1	-9	61*
CCn1ccc(C(=O)N2CCCC(Nc3ncnc4c3CCC4)C2)n1 (stereo not drawn)	-7	-5
O=C(NCC1CCN(Cc2ccccc2F)CC1)c1csc(-c2ccncc2)n1	-4	30
N#Cc1nc(COc2ccc(Br)cc2)oc1N1CCCCC1	-3	51*
S=C(NCC1COc2ccccc2O1)NC1CCCCC1 (stereo not drawn)	nt	-11
CC1=Nc2c([nH]c3ccccc23)-c2cc(C)ccc2N1	2	70*
O=C(CN1C(=O)CCCc2ccccc21)NC1CC1	-3	-6
SMILES	Pf apPOL inh	mHTT-CaM PPI inh
COc1ccc(Nc2nc(Nc3ccc([N+](=O)[O-])cc3)nc(=O)[nH]2)cc1	-4	1
Cn1nccc1C(=O)N1CCC(CCOc2ccccc2)CC1	2	6
CC(C)CC(=O)N1CCc2cn(CC(C)C)c3cccc(c23)C1	-1	41
CCc1oc2cc(O)ccc2c(=O)c1-c1nc2ccccc2n1C	-2	0
CCN(CC)c1ncc2c(n1)CCC(C(=O)Nc1ccc(N3CCOCC3)cc1)C2 (stereo not drawn)	-6	7
COC(=O)Oc1ccc2c(=O)c(Oc3ccc(C)cc3)coc2c1	16	80*
Cc1ccc(C)c(N2CCN(C(=O)c3cccs3)C(C)C2=O)c1 (stereo not drawn)	-2	-1
CCCSc1nc(O)cc(=O)n1C	-2	-2
CCOCCCNC(=O)N1CCC2(CC1)c1cccn1-c1ccc(C)cc1N2CC	4	93*
Cc1ccc(C(=O)N2CCc3sc(C(=O)NCCN4CCCCCC4)cc3C2)cc1	-7	19
Cc1ccc(-n2cc(C3CCN(C(=O)c4ccc(N(C)C)cc4)CC3)cn2)cc1	-5	63*
CCCc1nnsc1C(=O)N1CCC(Cn2c(C(F)(F)F)nc3ccccc32)CC1	-4	-12
COc1cccc(/C=C2/N=C(c3cccc([N+](=O)[O-])c3C)OC2=O)c1	-4	-3
COc1ccc(C2SCC(=O)N2c2ccc(Br)cc2)cc1 (stereo not drawn)	-2	-14
C=CCSc1nnc2c(n1)OC(c1ccc(F)cc1)N(C(C)=O)c1ccccc1-2 (stereo not drawn)	-13	28
COc1ccc(Cl)cc1NC(=O)COc1ccccc1C	0	-10
FC(F)Oc1ccc(C2CC(c3ccc(Cl)cc3)Nc3nnnn32)cc1 (stereo not drawn)	2	7
Cc1noc(-c2nn(C)c3c2CN(C(=O)C(C)Oc2ccccc2)CC3)n1 (stereo not drawn)	-3	-2
COc1ccc(OC)c(-c2cc(C(=O)NCC#CCN3CCc4ccccc4C3)[nH]n2)c1	2	53*
C=CS(=O)(=O)N(Cc1ccccc1)[C@H](CO)CC(C)C	-6	-3
O=C(Nc1cccc(F)c1)c1cc(S(=O)(=O)NCc2ccccc2Cl)ccc1F	-6	1
COc1ccc(CCCC(=O)Nc2ccc(I)cc2C)cc1	93*	-4
